The record followed here is ChEMBL document CHEMBL1961873, “Compounds: GSK PKIS; Assays: Nanosyn kinase panel” (2012).

Experiment [1] addresses T1, Serine/threonine-protein kinase Nek9 (Homo sapiens) (UniProt Q8TD19).
T1 sequence (whole entry): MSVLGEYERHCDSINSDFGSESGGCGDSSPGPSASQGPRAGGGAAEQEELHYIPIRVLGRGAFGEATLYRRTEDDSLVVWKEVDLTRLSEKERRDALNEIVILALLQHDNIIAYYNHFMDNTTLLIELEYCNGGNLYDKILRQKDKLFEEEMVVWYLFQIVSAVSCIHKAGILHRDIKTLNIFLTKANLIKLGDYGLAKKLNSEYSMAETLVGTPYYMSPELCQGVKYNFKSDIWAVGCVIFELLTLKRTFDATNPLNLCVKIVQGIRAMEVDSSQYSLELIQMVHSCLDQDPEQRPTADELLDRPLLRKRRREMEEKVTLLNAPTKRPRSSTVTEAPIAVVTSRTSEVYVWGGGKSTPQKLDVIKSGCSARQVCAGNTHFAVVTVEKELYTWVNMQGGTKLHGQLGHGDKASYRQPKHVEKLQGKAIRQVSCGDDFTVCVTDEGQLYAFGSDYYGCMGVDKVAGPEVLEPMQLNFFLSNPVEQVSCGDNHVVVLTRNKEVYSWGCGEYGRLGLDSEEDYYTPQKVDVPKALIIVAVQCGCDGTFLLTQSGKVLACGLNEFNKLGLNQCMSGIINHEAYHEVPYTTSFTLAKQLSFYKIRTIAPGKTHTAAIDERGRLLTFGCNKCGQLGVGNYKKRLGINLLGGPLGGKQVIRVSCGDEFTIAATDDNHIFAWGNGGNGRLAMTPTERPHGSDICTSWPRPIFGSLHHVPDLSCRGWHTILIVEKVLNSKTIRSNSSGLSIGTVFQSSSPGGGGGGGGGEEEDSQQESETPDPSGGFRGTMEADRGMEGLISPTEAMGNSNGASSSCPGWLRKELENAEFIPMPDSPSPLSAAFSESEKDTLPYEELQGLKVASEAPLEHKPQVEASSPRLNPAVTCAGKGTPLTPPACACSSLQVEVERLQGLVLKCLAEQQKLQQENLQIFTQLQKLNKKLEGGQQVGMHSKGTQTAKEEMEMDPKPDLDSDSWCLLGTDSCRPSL
The note with it: at 1 µM.

In experiment [2] the target is Serine/threonine-protein kinase PLK1 (Homo sapiens) (UniProt P53350). The following applies: at 0.1 µM.
Chain of Serine/threonine-protein kinase PLK1 (Homo sapiens) (P53350 whole entry): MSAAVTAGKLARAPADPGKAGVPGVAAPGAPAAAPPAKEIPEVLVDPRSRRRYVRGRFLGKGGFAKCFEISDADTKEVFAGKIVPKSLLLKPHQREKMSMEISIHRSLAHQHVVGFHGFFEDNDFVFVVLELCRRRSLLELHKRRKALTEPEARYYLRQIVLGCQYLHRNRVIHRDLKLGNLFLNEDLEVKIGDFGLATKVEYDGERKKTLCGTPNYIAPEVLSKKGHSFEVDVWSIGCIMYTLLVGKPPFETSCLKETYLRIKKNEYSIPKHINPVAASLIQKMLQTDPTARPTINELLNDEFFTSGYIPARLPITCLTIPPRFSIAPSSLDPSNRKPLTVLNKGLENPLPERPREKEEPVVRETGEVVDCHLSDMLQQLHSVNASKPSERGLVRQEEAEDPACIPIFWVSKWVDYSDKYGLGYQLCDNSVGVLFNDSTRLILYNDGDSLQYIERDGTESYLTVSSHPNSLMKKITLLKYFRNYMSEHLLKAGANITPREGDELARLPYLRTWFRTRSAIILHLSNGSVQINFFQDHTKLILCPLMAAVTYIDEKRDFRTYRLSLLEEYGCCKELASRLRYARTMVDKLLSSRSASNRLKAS
The target is the same in experiment [3]. The following applies: at 1 µM.
Experiment [4] addresses T2, Dual specificity protein kinase TTK (Homo sapiens) (UniProt P33981).
T2 sequence (whole entry): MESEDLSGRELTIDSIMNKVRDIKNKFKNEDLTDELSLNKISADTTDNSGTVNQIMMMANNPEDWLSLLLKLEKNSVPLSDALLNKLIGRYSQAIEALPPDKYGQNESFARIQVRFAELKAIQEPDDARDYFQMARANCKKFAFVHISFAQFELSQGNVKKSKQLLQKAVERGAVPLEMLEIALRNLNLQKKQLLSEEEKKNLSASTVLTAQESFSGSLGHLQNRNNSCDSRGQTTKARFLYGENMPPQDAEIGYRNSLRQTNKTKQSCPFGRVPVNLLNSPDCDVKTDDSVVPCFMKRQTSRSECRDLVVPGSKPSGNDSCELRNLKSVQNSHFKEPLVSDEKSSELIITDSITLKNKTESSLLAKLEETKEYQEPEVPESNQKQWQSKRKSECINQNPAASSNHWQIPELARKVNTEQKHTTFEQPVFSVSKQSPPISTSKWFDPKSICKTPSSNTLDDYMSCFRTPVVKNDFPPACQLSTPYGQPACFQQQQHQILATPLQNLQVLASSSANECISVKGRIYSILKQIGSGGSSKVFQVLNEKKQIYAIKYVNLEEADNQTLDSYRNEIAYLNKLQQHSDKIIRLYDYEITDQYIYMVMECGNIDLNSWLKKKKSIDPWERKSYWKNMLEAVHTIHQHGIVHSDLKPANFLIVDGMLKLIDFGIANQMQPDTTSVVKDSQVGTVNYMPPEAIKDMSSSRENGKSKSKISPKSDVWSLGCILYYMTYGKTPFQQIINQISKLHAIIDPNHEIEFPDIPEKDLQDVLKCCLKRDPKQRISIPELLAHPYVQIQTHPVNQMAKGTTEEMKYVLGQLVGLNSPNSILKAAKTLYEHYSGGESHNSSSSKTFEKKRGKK
The following applies: at 0.1 µM.

The subject of experiment [5] is T3, Receptor-type tyrosine-protein kinase FLT3 (Homo sapiens), P36888 [D835Y].
T3 sequence (whole entry): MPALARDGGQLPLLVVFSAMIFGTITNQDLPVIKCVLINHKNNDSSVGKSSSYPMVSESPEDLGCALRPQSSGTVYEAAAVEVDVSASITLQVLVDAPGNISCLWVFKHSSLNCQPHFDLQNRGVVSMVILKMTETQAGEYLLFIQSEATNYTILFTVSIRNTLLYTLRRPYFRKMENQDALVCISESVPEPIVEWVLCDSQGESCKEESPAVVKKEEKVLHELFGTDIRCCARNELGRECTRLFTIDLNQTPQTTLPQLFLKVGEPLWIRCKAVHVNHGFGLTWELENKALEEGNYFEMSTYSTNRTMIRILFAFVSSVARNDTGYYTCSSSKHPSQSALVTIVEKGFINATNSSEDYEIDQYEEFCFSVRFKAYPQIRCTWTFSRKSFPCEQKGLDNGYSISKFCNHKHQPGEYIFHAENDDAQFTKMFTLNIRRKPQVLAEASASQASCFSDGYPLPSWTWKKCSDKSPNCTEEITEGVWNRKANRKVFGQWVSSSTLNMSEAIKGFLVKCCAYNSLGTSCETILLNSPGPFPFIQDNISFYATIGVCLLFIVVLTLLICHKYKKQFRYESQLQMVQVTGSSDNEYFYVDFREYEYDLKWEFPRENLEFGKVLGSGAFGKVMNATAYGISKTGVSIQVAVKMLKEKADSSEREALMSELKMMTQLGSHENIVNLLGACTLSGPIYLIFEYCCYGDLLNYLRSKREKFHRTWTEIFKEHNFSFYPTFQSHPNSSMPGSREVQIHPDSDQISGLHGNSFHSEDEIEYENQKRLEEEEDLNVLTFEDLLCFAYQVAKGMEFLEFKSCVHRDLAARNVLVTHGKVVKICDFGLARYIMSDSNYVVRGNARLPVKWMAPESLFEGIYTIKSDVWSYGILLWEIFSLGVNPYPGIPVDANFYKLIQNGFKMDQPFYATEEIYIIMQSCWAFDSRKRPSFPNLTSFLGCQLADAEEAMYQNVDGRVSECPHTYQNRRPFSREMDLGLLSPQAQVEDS
The note with it: at 1 µM.

Experiment [6] has as its target Vascular endothelial growth factor receptor 3 (Homo sapiens) (UniProt P35916). The note with it: at 0.1 µM.
Experiment [7] shares this target. The note with it: at 1 µM.
In experiment [8] the target is Macrophage colony-stimulating factor 1 receptor (Homo sapiens) (UniProt P07333). The following applies: at 0.1 µM.
Chain of Macrophage colony-stimulating factor 1 receptor (Homo sapiens) (P07333 whole entry): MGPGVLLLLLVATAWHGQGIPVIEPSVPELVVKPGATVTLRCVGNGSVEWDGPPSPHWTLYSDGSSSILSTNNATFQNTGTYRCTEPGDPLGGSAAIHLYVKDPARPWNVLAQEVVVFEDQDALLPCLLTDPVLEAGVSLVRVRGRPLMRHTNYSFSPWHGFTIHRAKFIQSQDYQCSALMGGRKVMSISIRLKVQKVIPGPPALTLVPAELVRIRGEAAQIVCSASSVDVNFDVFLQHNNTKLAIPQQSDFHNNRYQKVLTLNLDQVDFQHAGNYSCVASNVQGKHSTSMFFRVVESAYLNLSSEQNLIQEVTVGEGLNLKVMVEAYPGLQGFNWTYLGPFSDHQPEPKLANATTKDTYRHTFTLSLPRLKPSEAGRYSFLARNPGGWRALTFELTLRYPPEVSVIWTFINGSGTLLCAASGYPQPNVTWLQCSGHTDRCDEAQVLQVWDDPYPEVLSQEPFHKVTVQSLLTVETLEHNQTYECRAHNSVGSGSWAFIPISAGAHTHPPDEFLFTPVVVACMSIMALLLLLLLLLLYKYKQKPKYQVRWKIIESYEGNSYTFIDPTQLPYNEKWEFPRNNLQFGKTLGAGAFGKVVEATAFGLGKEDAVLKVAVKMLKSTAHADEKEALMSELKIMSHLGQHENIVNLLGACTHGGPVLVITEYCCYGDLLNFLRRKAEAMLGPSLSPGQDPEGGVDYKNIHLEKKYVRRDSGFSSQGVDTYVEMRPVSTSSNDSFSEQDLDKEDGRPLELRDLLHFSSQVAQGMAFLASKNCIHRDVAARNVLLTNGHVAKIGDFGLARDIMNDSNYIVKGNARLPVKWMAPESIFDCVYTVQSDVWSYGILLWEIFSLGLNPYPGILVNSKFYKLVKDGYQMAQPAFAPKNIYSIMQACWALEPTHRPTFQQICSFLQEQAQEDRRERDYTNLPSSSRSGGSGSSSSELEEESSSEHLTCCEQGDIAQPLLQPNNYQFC
Experiment [9] shares this target. The note with it: at 1 µM.
Experiment [10] concerns the target Tyrosine-protein kinase Fyn (Homo sapiens) (UniProt P06241). The following applies: at 0.1 µM.
The target is the same in experiment [11]. The following applies: at 1 µM.
Experiment [12] addresses Tyrosine-protein kinase HCK (Homo sapiens) (UniProt P08631). The note with it: at 0.1 µM.
Experiment [13] shares this target. The note with it: at 1 µM.
Experiment [14] addresses Insulin-like growth factor 1 receptor (Homo sapiens) (UniProt P08069). The following applies: at 0.1 µM.
The target is the same in experiment [15]. The following applies: at 1 µM.
Experiment [16] concerns the target Insulin receptor (Homo sapiens) (UniProt P06213). The note with it: at 0.1 µM.
For experiment [17] the target is unchanged. The following applies: at 1 µM.
In experiment [18] the target is Insulin receptor-related protein (Homo sapiens) (UniProt P14616). The note with it: at 0.1 µM.
Chain of Insulin receptor-related protein (Homo sapiens) (P14616 27-742 limits assumed): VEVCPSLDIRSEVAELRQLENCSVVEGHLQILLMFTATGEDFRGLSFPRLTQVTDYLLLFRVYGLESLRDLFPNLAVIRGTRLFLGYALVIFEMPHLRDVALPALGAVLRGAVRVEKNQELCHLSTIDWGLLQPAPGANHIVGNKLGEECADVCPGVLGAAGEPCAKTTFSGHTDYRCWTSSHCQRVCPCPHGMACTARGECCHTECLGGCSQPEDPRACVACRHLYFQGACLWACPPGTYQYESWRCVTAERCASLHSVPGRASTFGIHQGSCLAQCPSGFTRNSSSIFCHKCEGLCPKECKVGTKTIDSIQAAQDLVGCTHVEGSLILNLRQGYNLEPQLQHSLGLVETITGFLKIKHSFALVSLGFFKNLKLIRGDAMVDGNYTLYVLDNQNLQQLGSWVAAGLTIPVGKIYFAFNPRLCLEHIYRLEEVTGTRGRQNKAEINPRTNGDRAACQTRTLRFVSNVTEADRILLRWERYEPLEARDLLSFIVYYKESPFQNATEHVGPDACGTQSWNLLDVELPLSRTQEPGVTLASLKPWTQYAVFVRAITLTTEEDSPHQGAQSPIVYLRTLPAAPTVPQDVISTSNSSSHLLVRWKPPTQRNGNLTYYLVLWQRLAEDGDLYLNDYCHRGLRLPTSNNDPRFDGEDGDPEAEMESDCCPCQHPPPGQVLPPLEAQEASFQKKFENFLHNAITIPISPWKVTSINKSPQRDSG
Chain of Insulin receptor-related protein (Homo sapiens) (P14616 747-1297 limits assumed): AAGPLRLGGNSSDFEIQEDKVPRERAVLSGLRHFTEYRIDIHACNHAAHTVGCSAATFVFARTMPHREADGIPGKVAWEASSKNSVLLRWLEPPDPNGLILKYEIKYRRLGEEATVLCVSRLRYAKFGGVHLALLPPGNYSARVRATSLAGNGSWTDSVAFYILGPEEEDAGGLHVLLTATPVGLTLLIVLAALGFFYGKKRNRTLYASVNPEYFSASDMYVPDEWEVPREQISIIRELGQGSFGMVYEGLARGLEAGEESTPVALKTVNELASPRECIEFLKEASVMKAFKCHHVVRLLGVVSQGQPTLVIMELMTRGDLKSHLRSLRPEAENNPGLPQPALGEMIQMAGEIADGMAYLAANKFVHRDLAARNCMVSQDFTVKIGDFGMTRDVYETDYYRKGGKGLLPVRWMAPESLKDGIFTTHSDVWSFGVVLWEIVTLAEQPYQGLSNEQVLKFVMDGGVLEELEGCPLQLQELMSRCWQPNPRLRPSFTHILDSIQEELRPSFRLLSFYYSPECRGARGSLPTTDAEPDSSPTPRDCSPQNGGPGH
Experiment [19] shares this target. The following applies: at 1 µM.
In experiment [20] the target is T4, Tyrosine-protein kinase ITK/TSK (Homo sapiens) (UniProt Q08881).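 Further: mean percent inhibition of ITK from the GSK PKIS screen.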
T4 sequence (whole entry): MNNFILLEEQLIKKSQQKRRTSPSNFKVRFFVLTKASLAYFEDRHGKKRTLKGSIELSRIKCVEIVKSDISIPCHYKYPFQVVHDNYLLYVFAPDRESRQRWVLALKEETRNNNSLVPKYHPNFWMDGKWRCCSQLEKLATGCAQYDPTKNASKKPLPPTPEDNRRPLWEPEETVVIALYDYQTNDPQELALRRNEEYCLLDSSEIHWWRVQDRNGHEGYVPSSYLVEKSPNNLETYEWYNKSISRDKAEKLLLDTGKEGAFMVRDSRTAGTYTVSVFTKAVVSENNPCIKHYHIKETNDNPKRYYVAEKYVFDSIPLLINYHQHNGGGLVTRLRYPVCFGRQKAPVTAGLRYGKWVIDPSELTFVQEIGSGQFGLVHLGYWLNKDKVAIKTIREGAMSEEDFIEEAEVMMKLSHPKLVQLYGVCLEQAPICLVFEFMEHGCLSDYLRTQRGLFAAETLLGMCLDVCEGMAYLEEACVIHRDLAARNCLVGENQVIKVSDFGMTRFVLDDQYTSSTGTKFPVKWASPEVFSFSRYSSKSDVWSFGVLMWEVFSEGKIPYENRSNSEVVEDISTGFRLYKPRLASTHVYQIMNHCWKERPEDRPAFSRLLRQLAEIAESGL
The note with it: at 0.1 µM.

Chain of Tyrosine-protein kinase Fyn (Homo sapiens) (P06241 2-537 limits assumed): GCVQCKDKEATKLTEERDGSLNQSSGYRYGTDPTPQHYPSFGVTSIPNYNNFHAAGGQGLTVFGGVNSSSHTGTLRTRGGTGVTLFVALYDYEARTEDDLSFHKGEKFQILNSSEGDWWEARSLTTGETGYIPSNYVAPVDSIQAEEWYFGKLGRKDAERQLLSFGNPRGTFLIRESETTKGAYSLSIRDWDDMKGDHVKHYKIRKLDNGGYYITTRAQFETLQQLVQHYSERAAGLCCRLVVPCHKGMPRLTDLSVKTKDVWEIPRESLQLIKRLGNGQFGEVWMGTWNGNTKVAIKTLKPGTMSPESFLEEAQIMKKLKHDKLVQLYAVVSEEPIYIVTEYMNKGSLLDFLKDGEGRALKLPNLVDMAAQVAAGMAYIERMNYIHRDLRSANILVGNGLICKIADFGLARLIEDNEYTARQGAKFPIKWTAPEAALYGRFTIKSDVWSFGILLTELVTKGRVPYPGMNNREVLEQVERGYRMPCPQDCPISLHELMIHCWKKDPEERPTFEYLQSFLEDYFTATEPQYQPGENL
Chain of Vascular endothelial growth factor receptor 3 (Homo sapiens) (P35916 whole entry): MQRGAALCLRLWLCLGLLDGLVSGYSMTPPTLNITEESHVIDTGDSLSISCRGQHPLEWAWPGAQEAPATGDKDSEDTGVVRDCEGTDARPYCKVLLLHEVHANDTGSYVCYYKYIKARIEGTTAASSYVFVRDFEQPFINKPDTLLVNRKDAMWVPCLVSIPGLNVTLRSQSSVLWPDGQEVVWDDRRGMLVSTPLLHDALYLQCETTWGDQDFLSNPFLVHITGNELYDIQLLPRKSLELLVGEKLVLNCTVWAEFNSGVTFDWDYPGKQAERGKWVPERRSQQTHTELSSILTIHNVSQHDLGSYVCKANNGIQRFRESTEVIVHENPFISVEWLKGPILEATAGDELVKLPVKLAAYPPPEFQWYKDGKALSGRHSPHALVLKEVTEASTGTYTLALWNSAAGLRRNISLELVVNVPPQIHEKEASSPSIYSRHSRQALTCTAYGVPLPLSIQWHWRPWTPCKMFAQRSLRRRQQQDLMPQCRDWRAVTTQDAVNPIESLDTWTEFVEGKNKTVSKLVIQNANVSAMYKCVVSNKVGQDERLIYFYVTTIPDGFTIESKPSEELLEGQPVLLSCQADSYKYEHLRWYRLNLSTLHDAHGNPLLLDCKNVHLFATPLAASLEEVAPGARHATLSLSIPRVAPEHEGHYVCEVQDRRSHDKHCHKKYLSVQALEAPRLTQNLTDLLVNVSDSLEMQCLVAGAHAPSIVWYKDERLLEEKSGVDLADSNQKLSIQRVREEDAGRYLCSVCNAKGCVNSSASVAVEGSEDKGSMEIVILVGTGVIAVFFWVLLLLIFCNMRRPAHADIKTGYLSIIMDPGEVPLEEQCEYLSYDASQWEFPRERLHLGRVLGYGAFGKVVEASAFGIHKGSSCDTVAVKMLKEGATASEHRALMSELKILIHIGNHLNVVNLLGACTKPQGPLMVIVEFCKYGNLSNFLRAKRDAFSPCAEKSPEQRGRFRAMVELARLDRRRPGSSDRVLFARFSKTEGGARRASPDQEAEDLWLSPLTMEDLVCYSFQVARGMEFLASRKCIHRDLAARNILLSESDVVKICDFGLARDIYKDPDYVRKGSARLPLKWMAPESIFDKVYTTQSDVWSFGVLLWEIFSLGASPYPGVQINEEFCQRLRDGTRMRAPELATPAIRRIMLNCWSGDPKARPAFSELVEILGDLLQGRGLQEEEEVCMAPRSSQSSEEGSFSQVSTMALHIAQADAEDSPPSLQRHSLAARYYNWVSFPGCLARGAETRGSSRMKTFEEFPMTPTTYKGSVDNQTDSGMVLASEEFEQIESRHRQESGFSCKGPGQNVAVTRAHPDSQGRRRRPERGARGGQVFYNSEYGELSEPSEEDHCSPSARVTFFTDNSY

What is called inhibition is the drop in the measured response relative to a control, in per cent. In the case of `CCc1ccc(Oc2nccc(-c3c(-c4ccc(F)cc4)ncn3C3CCNCC3)n2)cc1`, the inhibition was -3% in [1]; 4.18% in experiment [2]; 6.93% in experiment [3]; 5.58% in experiment [4]; 7.51% in experiment [5]; 6.35% in experiment [6]. In addition, the inhibition in experiment [7] came out at 4.74%; in experiment [8] it was 1.36%; in [9], 6.16%; in experiment [10] it was 1.83%; in experiment [11], 7.59%; in experiment [12], 4.84%. Also, the inhibition in [13] is 8.91%; in experiment [14], 5.24%; in [15], 3.51%; in [16], 5.54%; in [17] it was 3.85%; in experiment [18], 2.18%. Besides, the inhibition in [19] is 3.43%; in [20], 2.08%.
Regarding `COc1ccc(-c2ccc3c(NC(=O)C4CC4)n[nH]c3n2)cc1`, the inhibition in experiment [1] worked out at 3.42%; in experiment [2], 3.2%; in experiment [3], 0.74%; in experiment [4], 5.12%; in experiment [5] it was 5.49%; in experiment [6] it was 1.77%. In addition, the inhibition in [7] is 1.31%; in experiment [8], 1.02%; in experiment [9] it was 1.62%; in [10] it was 1.9%; in [11], 4%; in experiment [12], -0.93%. Moreover, the inhibition in [13] was found to be 5.16%; in [14], 1.17%; in experiment [15], 0.43%; in experiment [16], 1.07%; in [17], 3.1%; in experiment [18], 0.55%. For the same compound, the inhibition is 0.43% in experiment [19] and 0.61% in [20].
In the case of `Cc1ccc(C(=O)NC2CCC2)cc1-c1ccc(C(=O)NCC2CC2)cc1`, the inhibition turned out to be 5.58% in experiment [1]; 4.95% in experiment [2]; 2.15% in [3]; 4.58% in experiment [4]; 8.02% in [5]; 1.24% in experiment [6]. Besides, the inhibition is 1% in [7]; -2.9% in experiment [8]; 4.65% in experiment [9]; 0.98% in [10]; 2.7% in [11]; 4.64% in experiment [12]. The inhibition in experiment [13] is 6.65%; in experiment [14], 2.06%; in [15], 3.83%; in experiment [16], 4.44%; in experiment [17], 5.62%; in experiment [18], 0.92%. In addition, the inhibition in experiment [19] was found to be 1.77%; in experiment [20], 2.02%.
Take `CCc1nccc2c1nc(-c1nonc1N)n2CC`: the inhibition is 2.52% in [1]; 0.58% in experiment [2]; 1.55% in experiment [3]; 3.28% in experiment [4]; -1.94% in experiment [5]; -0.59% in experiment [6]. Further, the inhibition was 3.19% in [7]; -0.59% in [8]; 1.95% in experiment [9]; 2.96% in experiment [10]; 0.11% in experiment [11]; 11.6% in experiment [12]. The inhibition in experiment [13] was 16.3%; in experiment [14], -0.66%; in experiment [15], 2.4%; in experiment [16] it was 0.64%; in experiment [17], 0.74%; in experiment [18], -0.83%. In addition, the inhibition in experiment [19] is -1.07%; in [20], 0.88%.
